Assay results taken from PubChem BioAssay (NCATS).
Where “and” joins values, the source holds several entries; their conditions need not be identical. Identical values can stand only once. Records with an inconclusive call do not appear. More than one record can exist for a structure, and the calls need not agree. Calls of active or inactive are those of the source.

Test: qHTS Assay for Identifying Gametocytocidal Compounds (AID 743244); also: potency is read from the fitted curve at half-maximal effect;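 as to max response: % is scaled to controls: 0 for no effect and ±100 for the full control effect; actives lower the fluorescent signal which means gametocytes are killed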
Conditions: P. falciparum 3D7 stage III-V gametocytes, alamarBlue, 72 h; max response: stronger effect = lower value
Outline: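 Stage III–V gametocytes of P. falciparum 3D7 were seeded at 20,000 cells/well onto pre-dispensed compounds. After 72 h, 37 °C, 5% CO2, alamarBlue was added for another 24 h.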

Structure (SMILES)	Potency	max response
CCOC(=O)C1=C(COCCN)NC(C)=C(C(=O)OC)C1c1ccccc1Cl (centres undefined)	20 µM (active)	-0.484% (inactive)
CC(C)C[C@H](CN)CC(=O)O	–	2.29% (inactive)
O=P1(N(CCCl)CCCl)NCCCO1 (centres undefined)	–	-0.339% (inactive) and 12.3% (inactive)
CCCC(C)(COC(N)=O)COC(N)=O	–	-2.61% (inactive)
CC(=O)N1CCN(c2ccc(OC[C@H]3CO[C@](Cn4ccnc4)(c4ccc(Cl)cc4Cl)O3)cc2)CC1	–	0.452% (inactive)
O=C1CN=C(c2ccccc2)c2cc([N+](=O)[O-])ccc2N1	–	13.6% (inactive)
CCCCCN(C)CCC(O)(P(=O)(O)O)P(=O)(O)O	–	17.4% (inactive) and 7.96% (inactive)
CC(C)C[C@H]1C(=O)N2CCC[C@H]2[C@]2(O)O[C@](NC(=O)[C@@H]3C=C4c5cccc6[nH]c(Br)c(c56)C[C@H]4N(C)C3)(C(C)C)C(=O)N12	22.4 µM (active) and 1.26 µM (active)	–
CN1C[C@H](C(=O)N[C@]2(C)O[C@@]3(O)[C@@H]4CCCN4C(=O)[C@H](Cc4ccccc4)N3C2=O)C=C2c3cccc4[nH]cc(c34)C[C@H]21	8.91 µM (active)	–
CN=C1CN(O)C(c2ccccc2)=c2cc(Cl)ccc2=N1	–	7.17% (inactive)

Test: qHTS assay for cell viability of HEK293 cells (AID 743288); also: % is scaled to controls: 0 for no effect and ±100 for the full control effect; nearly all actives have a fitted effect of over 50% in size
Conditions: ATP luminescence (CellTiter-Glo), 18 h, stronger effect = lower value
Outline: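 Viable-cell counts were inferred from luciferase-based ATP content in HEK293 cells seeded at 2,000/well, pre-incubated ≥5 h, then dosed with DMSO-solubilised compounds for 18 h at 37 C.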

Structure (SMILES)	max response
O=P1(N(CCCl)CCCl)NCCCO1 (centres undefined)	-14.2% (inactive) and 0.164% (inactive)
CCCC(C)(COC(N)=O)COC(N)=O	2.5% (inactive) and 7.62% (inactive)
CN1C[C@H](C(=O)N[C@]2(C)O[C@@]3(O)[C@@H]4CCCN4C(=O)[C@H](Cc4ccccc4)N3C2=O)C=C2c3cccc4[nH]cc(c34)C[C@H]21	-13.1% (inactive) and -12.3% (inactive)
C[C@]1(O)CC[C@H]2[C@@H]3CCC4=CC(=O)CC[C@]4(C)[C@@]3(F)[C@@H](O)C[C@@]21C	-0.591% (inactive)

Test: qHTS assay for cell viability of the p53RE-bla HCT-116 cell line (AID 743292); also: % is scaled to controls: 0 for no effect and ±100 for the full control effect; nearly all actives have a fitted effect of over 55% in size
Conditions: p53RE-bla HCT-116 viability, ATP luminescence, 16 h; series mostly up to 95 µM; activity change, negative = cytotoxicity: at the top concentration
Outline: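 CellSensor p53RE-bla HCT-116 cells (4,000/well) pre-incubated 5 h at 37 C, then exposed to compounds in DMSO for 16 h at 37 C. Viability read as ATP content by CellTiter-Glo luminescence after 30 min at room temperature.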

Structure (SMILES)	Potency	activity change, negative = cytotoxicity
O=P1(N(CCCl)CCCl)NCCCO1 (centres undefined)	inactive	–
CCCC(C)(COC(N)=O)COC(N)=O	inactive	–
CN1C[C@H](C(=O)N[C@]2(C)O[C@@]3(O)[C@@H]4CCCN4C(=O)[C@H](Cc4ccccc4)N3C2=O)C=C2c3cccc4[nH]cc(c34)C[C@H]21	inactive	–
C[C@]1(O)CC[C@H]2[C@@H]3CCC4=CC(=O)CC[C@]4(C)[C@@]3(F)[C@@H](O)C[C@@]21C	–	8.63% (inactive)

Test: qHTS profiling of the MIPE4 collection as inhibitors of Plasmodium falciparum (3D7) proliferation (AID 743344; call rule not given here;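 also: scaled between DMSO vehicle wells and 0.29 µM artemisinin as full inhibition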)
Conditions: P. falciparum 3D7 in erythrocytes, SYBR Green DNA fluorescence, 72 h; at 28.5 µM (top of the series) unless noted
Outline: (§1)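 Parasite DNA was quantified by SYBR Green I fluorescence (ex 485, em 535 nm) after overnight lysis in saponin/Triton buffer at room temperature. Cultures at 0.3% parasitemia and 2.5% hematocrit were first exposed to compound for 72 h at 37 C; signals were normalised to artemisinin (0.29 uM) and vehicle wells.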

Structure (SMILES)	parasite growth, % of DMSO control
CCOC(=O)C1=C[C@@H](OC(CC)CC)[C@H](NC(C)=O)[C@@H](N)C1	91.3%
O=P1(N(CCCl)CCCl)NCCCO1 (centres undefined)	42.1%
C[C@](O)(CS(=O)(=O)c1ccc(F)cc1)C(=O)Nc1ccc(C#N)c(C(F)(F)F)c1	22%
Nc1ccn(C[C@@H](CO)OCP(=O)(O)O)c(=O)n1	94% [at 9.64 µM]

Test: qHTS profiling of the MIPE4 collection as inhibitors of Plasmodium falciparum (DD2) proliferation (AID 743345; call rule not given here)
Conditions: P. falciparum Dd2 in erythrocytes, SYBR Green DNA, 72 h; at 28.5 µM (top of the series) unless noted
Outline: as §1

Structure (SMILES)	parasite growth remaining, % of DMSO control (lower = more inhibition)
CCOC(=O)C1=C[C@@H](OC(CC)CC)[C@H](NC(C)=O)[C@@H](N)C1	97.7%
O=P1(N(CCCl)CCCl)NCCCO1 (centres undefined)	54.1%
O=P(O)(O)C(O)(Cn1ccnc1)P(=O)(O)O	90.7% [at 9.64 µM]
C[C@](O)(CS(=O)(=O)c1ccc(F)cc1)C(=O)Nc1ccc(C#N)c(C(F)(F)F)c1	93.2%
CC(=O)N1CCN(c2ccc(OC[C@H]3CO[C@](Cn4ccnc4)(c4ccc(Cl)cc4Cl)O3)cc2)CC1	34.2%
Nc1ccn(C[C@@H](CO)OCP(=O)(O)O)c(=O)n1	103% [at 9.64 µM]

Test: qHTS profiling of the MIPE4 collection as inhibitors of Plasmodium falciparum (DD2) proliferation (Rep 2) (AID 743346; call rule not given here)
Conditions: P. falciparum Dd2 in erythrocytes, SYBR Green DNA, 72 h; at 28.5 µM (top of the series) unless noted
Outline: as §1

Structure (SMILES)	parasite growth, % of control (lower = inhibition)
CCOC(=O)C1=C[C@@H](OC(CC)CC)[C@H](NC(C)=O)[C@@H](N)C1	101%
Cc1onc(-c2ccccc2)c1C(=O)N[C@@H]1C(=O)N2[C@@H](C(=O)O)C(C)(C)S[C@@H]12	92.1%
CC(C)C[C@H](CN)CC(=O)O	89%
O=P1(N(CCCl)CCCl)NCCCO1 (centres undefined)	39.6%
C[C@](O)(CS(=O)(=O)c1ccc(F)cc1)C(=O)Nc1ccc(C#N)c(C(F)(F)F)c1	33.5%
CC(=O)N1CCN(c2ccc(OC[C@H]3CO[C@](Cn4ccnc4)(c4ccc(Cl)cc4Cl)O3)cc2)CC1	31%
Nc1ccn(C[C@@H](CO)OCP(=O)(O)O)c(=O)n1	97.9% [at 9.64 µM]

Test: qHTS profiling of the MIPE4 collection as inhibitors of Plasmodium falciparum (HB3) proliferation (AID 743347; call rule not given here;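 also: plate controls were DMSO vehicle wells for no effect and artemisinin wells for full effect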)
Conditions: P. falciparum HB3 in erythrocytes, SYBR Green DNA, 72 h; at 28.5 µM (top of the series) unless noted
Outline: as §1

Structure (SMILES)	growth, % of control
CCOC(=O)C1=C[C@@H](OC(CC)CC)[C@H](NC(C)=O)[C@@H](N)C1	98.6%
Cc1onc(-c2ccccc2)c1C(=O)N[C@@H]1C(=O)N2[C@@H](C(=O)O)C(C)(C)S[C@@H]12	82.7%
O=P1(N(CCCl)CCCl)NCCCO1 (centres undefined)	65.9%
O=P(O)(O)C(O)(Cn1ccnc1)P(=O)(O)O	72.4% [at 9.64 µM]
C[C@](O)(CS(=O)(=O)c1ccc(F)cc1)C(=O)Nc1ccc(C#N)c(C(F)(F)F)c1	27.8%
Nc1ccn(C[C@@H](CO)OCP(=O)(O)O)c(=O)n1	81.6% [at 9.64 µM]

Test: not given
Conditions: Ebola virus entry assay, blue channel fluorescence

Structure (SMILES)	outcome	AC50
C[C@H](CS)C(=O)N1CCC[C@H]1C(=O)O	inactive	–
CCOC(=O)C1=C[C@@H](OC(CC)CC)[C@H](NC(C)=O)[C@@H](N)C1	inactive	–
NC(=O)CC[C@@H]1NC(=O)[C@H](Cc2ccccc2)NC(=O)[C@H](Cc2ccc(O)cc2)NC(=O)[C@@H](N)CSSC[C@@H](C(=O)N2CCC[C@H]2C(=O)N[C@@H](CCCN=C(N)N)C(=O)NCC(N)=O)NC(=O)[C@H](CC(N)=O)NC1=O	inactive	–
CCOC(=O)C1=C(COCCN)NC(C)=C(C(=O)OC)C1c1ccccc1Cl (centres undefined)	inactive	–
Cc1onc(-c2ccccc2)c1C(=O)N[C@@H]1C(=O)N2[C@@H](C(=O)O)C(C)(C)S[C@@H]12	inactive	–
CC(C)C[C@H](CN)CC(=O)O	inactive	–
O=P1(N(CCCl)CCCl)NCCCO1 (centres undefined)	inactive	–
N[C@@H](Cc1cc(I)c(Oc2ccc(O)c(I)c2)c(I)c1)C(=O)O	inactive	–
COc1cccc2c1C(=O)c1c(O)c3c(c(O)c1C2=O)C[C@@](O)(C(C)=O)C[C@H]3O[C@H]1C[C@H](N)[C@H](O)[C@H](C)O1	–	6.31 µM (active)
O=P(O)(O)C(O)(Cn1ccnc1)P(=O)(O)O	inactive	–
O=C1[O][Bi][O]c2ccccc21	inactive	–
CC1(C)S[C@@H]2[C@H](NC(=O)[C@H](N)c3ccc(O)cc3)C(=O)N2[C@H]1C(=O)O	inactive	–
C[C@](O)(CS(=O)(=O)c1ccc(F)cc1)C(=O)Nc1ccc(C#N)c(C(F)(F)F)c1	inactive	–
CC(=O)N1CCN(c2ccc(OC[C@H]3CO[C@](Cn4ccnc4)(c4ccc(Cl)cc4Cl)O3)cc2)CC1	inactive	–
CCCc1nc(C(C)(C)O)c(C(=O)OCc2oc(=O)oc2C)n1Cc1ccc(-c2ccccc2-c2nn[nH]n2)cc1	inactive	–
CC(C=CC1=C(C)CCCC1(C)C)=CC=CC(C)=CC(=O)O	inactive	–
CSCC[C@H](NC(=O)[C@H](Cc1ccc(OS(=O)(=O)O)cc1)NC(=O)[C@@H](N)CC(=O)O)C(=O)NCC(=O)N[C@@H](Cc1c[nH]c2ccccc12)C(=O)N[C@@H](CCSC)C(=O)N[C@@H](CC(=O)O)C(=O)N[C@@H](Cc1ccccc1)C(N)=O	inactive	–
Nc1ccn(C[C@@H](CO)OCP(=O)(O)O)c(=O)n1	inactive	–
COc1cc([C@@H]2c3cc4c(cc3[C@@H](O[C@@H]3O[C@@H]5CO[C@@H](C)O[C@H]5[C@H](O)[C@H]3O)[C@H]3COC(=O)[C@H]23)OCO4)cc(OC)c1O	inactive	–
CCCCCN(C)CCC(O)(P(=O)(O)O)P(=O)(O)O	inactive	–
CC(C)C[C@H]1C(=O)N2CCC[C@H]2[C@]2(O)O[C@](NC(=O)[C@@H]3C=C4c5cccc6[nH]c(Br)c(c56)C[C@H]4N(C)C3)(C(C)C)C(=O)N12	inactive	–
NC(=O)COCCN1CCN(C(c2ccccc2)c2ccc(Cl)cc2)CC1 (centres undefined)	inactive	–
CC(=O)S[C@@H]1CC2=CC(=O)CC[C@]2(C)[C@H]2CC[C@@]3(C)[C@@H](CC[C@@]34CCC(=O)O4)[C@H]12	inactive	–
CN1C[C@H](C(=O)N[C@]2(C)O[C@@]3(O)[C@@H]4CCCN4C(=O)[C@H](Cc4ccccc4)N3C2=O)C=C2c3cccc4[nH]cc(c34)C[C@H]21	inactive	–
CN=C1CN(O)C(c2ccccc2)=c2cc(Cl)ccc2=N1	inactive	–
C[C@]1(O)CC[C@H]2[C@@H]3CCC4=CC(=O)CC[C@]4(C)[C@@]3(F)[C@@H](O)C[C@@]21C	inactive	–
CC(O)(P(=O)(O)O)P(=O)(O)O	inactive	–
